For 7 sequences, binding signal results are on record in paper PMC7862700, “An all-to-all approach to the identification of sequence-specific readers for epigenetic DNA modifications on cytosine”.

Holding throughout (experiment): DAPPL (digital affinity profiling via proximity ligation, sequencing); 10 mM Tris-HCl pH 7.5, 50 mM NaCl, 1 mM DTT, 4% glycerol, room temperature, 30 min; GST-TFs on glutathione beads, 16-mer random dsDNA library, 0.1% formaldehyde crosslink after washing; high values mean tight binding
Common to all, as to details: protein: recombinant; tags: N-terminal GST; dsDNA, one strand shown

In one test the target is T1, FLI1 (Homo sapiens, UniProt Q01543 1-452).
T1 sequence: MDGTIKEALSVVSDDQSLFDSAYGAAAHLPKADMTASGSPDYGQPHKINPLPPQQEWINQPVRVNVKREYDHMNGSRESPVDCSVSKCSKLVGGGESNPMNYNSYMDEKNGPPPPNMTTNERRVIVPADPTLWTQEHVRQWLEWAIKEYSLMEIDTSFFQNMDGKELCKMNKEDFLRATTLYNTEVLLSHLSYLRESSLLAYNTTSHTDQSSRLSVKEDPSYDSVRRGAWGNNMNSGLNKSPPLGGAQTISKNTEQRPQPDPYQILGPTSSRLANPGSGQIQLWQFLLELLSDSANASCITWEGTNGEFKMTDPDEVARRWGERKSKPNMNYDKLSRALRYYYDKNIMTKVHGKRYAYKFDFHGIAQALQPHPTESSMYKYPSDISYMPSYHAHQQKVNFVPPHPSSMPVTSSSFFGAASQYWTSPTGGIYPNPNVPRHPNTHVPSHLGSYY
In outline:
(§1)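 After expression in yeast as GST fusions, human transcription factors were bound to glutathione beads, DNA-barcoded and mixed with a tag-only sample. The pools were incubated with 200 nmole of a 16-mer random double-stranded DNA library in Tris/NaCl/DTT/glycerol buffer (30 min, room temperature), washed and crosslinked with 0.1% formaldehyde. Proximity ligation with BsaI/T4 ligase ran for 1 h at 37 °C, before PCR amplification and sequencing on an Illumina NextSeq500. Binding signal is a hexamer's read frequency for a factor divided by its frequency for the tag-only sample.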

The next test concerns the target T2, ELK1 (Homo sapiens, UniProt P19419 1-428).
T2 sequence: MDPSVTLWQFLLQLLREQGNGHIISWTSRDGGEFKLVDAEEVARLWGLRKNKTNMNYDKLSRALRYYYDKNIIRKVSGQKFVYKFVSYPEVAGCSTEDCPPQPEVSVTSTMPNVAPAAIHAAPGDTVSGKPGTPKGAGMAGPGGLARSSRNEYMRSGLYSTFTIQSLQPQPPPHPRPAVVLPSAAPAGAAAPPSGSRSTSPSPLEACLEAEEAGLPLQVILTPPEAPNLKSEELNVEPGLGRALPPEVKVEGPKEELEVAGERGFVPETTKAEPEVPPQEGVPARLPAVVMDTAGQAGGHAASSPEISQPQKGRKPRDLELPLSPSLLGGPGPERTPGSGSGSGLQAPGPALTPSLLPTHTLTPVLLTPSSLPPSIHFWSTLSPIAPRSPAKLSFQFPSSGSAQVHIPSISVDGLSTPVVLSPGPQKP
In outline: as §1

In another test the target is T3, GABPA (Homo sapiens, UniProt Q06546 1-454).
T3 sequence: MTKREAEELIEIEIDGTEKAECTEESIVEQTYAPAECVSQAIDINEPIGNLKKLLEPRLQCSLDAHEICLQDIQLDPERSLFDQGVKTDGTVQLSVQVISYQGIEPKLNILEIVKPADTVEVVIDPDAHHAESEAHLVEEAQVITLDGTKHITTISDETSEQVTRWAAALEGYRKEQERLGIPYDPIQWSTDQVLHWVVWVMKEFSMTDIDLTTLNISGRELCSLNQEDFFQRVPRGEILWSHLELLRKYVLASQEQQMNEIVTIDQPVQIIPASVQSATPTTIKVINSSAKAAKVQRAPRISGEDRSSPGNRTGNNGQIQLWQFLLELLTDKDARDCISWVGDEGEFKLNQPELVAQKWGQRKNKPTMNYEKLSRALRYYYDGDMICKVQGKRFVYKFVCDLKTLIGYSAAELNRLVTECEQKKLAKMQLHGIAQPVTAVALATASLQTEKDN
In outline:
as §1

The target of a further test is T4, ERG (Homo sapiens, UniProt P11308 1-479).
T4 sequence: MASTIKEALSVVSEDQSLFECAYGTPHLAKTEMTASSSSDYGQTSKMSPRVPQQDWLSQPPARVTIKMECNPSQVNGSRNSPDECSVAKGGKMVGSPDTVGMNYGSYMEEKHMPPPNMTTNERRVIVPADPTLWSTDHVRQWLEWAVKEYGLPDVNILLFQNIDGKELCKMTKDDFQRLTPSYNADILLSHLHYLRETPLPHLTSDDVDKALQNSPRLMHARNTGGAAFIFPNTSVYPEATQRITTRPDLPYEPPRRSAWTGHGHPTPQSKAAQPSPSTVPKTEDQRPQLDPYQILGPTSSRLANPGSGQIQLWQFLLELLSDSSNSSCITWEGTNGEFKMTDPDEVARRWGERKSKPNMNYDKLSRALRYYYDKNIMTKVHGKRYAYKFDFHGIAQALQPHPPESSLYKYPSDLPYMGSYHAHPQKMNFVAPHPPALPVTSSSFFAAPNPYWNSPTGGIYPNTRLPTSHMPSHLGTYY
Put shortly:
as §1

The target of the next test is ELF1 (Homo sapiens, UniProt P32519 1-619). In outline:
as §1

The next test has as its target T5, EHF (Homo sapiens, UniProt Q9NZC4 1-300).
T5 sequence: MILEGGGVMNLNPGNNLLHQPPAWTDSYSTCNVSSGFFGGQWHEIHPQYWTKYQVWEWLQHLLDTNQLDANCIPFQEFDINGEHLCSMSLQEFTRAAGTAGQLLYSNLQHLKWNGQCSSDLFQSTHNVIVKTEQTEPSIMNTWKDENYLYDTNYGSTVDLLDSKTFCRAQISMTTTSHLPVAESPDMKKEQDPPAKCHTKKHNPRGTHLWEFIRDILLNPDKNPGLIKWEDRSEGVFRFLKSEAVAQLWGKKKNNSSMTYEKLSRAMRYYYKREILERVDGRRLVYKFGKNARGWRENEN
In outline: as §1

The next test deals with SPI1 (Homo sapiens, UniProt P17947 1-270). Put shortly:
as §1

The target in a further test is SPIB (Homo sapiens, UniProt Q01892 1-262). Put shortly:
as §1

A further test deals with T6, ELK3 (Homo sapiens, UniProt P41970 1-407).
T6 sequence: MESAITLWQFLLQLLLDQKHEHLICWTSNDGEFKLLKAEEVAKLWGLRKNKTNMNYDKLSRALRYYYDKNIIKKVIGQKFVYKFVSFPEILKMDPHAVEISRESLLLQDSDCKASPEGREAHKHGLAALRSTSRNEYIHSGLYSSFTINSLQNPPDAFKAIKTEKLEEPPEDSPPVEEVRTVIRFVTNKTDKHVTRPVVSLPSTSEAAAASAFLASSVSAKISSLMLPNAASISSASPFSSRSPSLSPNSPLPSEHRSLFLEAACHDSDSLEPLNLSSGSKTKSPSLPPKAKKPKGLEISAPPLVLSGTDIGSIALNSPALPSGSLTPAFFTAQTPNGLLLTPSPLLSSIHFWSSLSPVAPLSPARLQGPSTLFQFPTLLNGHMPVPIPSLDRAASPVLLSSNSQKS
In outline: as §1

Sequence of SPIB (Q01892 whole entry): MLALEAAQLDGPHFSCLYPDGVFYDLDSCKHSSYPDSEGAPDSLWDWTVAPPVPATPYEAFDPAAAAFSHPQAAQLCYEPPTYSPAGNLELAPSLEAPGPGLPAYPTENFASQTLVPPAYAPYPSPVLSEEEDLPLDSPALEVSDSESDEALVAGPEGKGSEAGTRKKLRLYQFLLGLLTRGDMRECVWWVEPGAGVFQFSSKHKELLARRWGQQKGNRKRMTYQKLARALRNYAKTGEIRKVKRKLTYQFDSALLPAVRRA
Sequence of ELF1 (P32519 whole entry): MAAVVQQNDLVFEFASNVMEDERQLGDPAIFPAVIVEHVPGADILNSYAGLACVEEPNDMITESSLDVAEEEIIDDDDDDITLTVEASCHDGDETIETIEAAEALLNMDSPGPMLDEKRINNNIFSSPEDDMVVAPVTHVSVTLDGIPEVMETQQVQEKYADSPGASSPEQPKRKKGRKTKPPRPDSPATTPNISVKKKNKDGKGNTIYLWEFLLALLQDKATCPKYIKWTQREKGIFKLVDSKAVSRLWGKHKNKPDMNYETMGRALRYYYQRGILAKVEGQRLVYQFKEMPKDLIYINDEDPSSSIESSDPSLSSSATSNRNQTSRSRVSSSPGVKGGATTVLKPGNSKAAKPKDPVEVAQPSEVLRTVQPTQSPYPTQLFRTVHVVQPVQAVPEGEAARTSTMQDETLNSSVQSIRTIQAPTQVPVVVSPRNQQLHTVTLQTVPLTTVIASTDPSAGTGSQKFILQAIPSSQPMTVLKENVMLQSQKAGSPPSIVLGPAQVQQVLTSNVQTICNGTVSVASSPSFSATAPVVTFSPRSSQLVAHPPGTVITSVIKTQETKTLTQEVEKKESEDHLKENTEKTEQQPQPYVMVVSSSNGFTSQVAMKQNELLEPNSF

For the sequence TAATTT, the binding signal is 1.35 fold enrichment (6-mer frequency, TF over GST control) with FLI1; 1.28 fold enrichment (6-mer frequency, TF over GST control) with ELK1; 1.5 fold enrichment (6-mer frequency, TF over GST control) with GABPA; 1.4 fold enrichment (6-mer frequency, TF over GST control) in the test with ERG; 1.41 fold enrichment (6-mer frequency, TF over GST control) with ELF1; 1.41 fold enrichment (6-mer frequency, TF over GST control) with EHF. Further, the binding signal is 1.38 fold enrichment (6-mer frequency, TF over GST control) with SPI1; 1.5 fold enrichment (6-mer frequency, TF over GST control) with SPIB; 1.52 fold enrichment (6-mer frequency, TF over GST control) with ELK3.
In the case of CATACT, the binding signal with FLI1 is 1.34 fold enrichment (6-mer frequency, TF over GST control); with ELK1, 1.29 fold enrichment (6-mer frequency, TF over GST control); with GABPA it was 1.36 fold enrichment (6-mer frequency, TF over GST control); with ERG, 1.27 fold enrichment (6-mer frequency, TF over GST control); with ELF1, 1.34 fold enrichment (6-mer frequency, TF over GST control); with EHF it was 1.31 fold enrichment (6-mer frequency, TF over GST control). The binding signal in the test with SPI1 is 1.33 fold enrichment (6-mer frequency, TF over GST control); in the test with SPIB it was 1.29 fold enrichment (6-mer frequency, TF over GST control); with ELK3, 1.29 fold enrichment (6-mer frequency, TF over GST control).
For the sequence TATTTT, the binding signal with FLI1 is 1.3 fold enrichment (6-mer frequency, TF over GST control); in the test with ELK1, 1.3 fold enrichment (6-mer frequency, TF over GST control); in the test with GABPA, 1.34 fold enrichment (6-mer frequency, TF over GST control); in the test with ERG, 1.39 fold enrichment (6-mer frequency, TF over GST control); in the test with ELF1, 1.31 fold enrichment (6-mer frequency, TF over GST control); with EHF, 1.44 fold enrichment (6-mer frequency, TF over GST control). Moreover, the binding signal with SPI1 was 1.35 fold enrichment (6-mer frequency, TF over GST control); with SPIB, 1.32 fold enrichment (6-mer frequency, TF over GST control); with ELK3 it was 1.36 fold enrichment (6-mer frequency, TF over GST control).
As for TATACA, the binding signal with FLI1 is 1.32 fold enrichment (6-mer frequency, TF over GST control); with ELK1 it was 1.29 fold enrichment (6-mer frequency, TF over GST control); with GABPA, 1.42 fold enrichment (6-mer frequency, TF over GST control); in the test with ERG, 1.39 fold enrichment (6-mer frequency, TF over GST control); with ELF1, 1.27 fold enrichment (6-mer frequency, TF over GST control); in the test with EHF, 1.35 fold enrichment (6-mer frequency, TF over GST control). Further, the binding signal with SPI1 was 1.32 fold enrichment (6-mer frequency, TF over GST control); with SPIB it was 1.22 fold enrichment (6-mer frequency, TF over GST control); with ELK3 it was 1.47 fold enrichment (6-mer frequency, TF over GST control).
In the case of TTGCGA, the binding signal with FLI1 was 1.19 fold enrichment (6-mer frequency, TF over GST control); with ELK1, 1.08 fold enrichment (6-mer frequency, TF over GST control); with GABPA, 1.1 fold enrichment (6-mer frequency, TF over GST control); with ERG, 1.17 fold enrichment (6-mer frequency, TF over GST control); in the test with ELF1 it was 1.16 fold enrichment (6-mer frequency, TF over GST control); with EHF, 1.13 fold enrichment (6-mer frequency, TF over GST control). Moreover, the binding signal with SPI1 is 1.17 fold enrichment (6-mer frequency, TF over GST control); in the test with SPIB, 1.23 fold enrichment (6-mer frequency, TF over GST control); with ELK3 it was 1.21 fold enrichment (6-mer frequency, TF over GST control).
As for CGTAAT, the binding signal in the test with FLI1 is 1.19 fold enrichment (6-mer frequency, TF over GST control); with ELK1, 1.14 fold enrichment (6-mer frequency, TF over GST control); with GABPA it was 1.13 fold enrichment (6-mer frequency, TF over GST control); with ERG, 1.19 fold enrichment (6-mer frequency, TF over GST control); in the test with ELF1, 1.18 fold enrichment (6-mer frequency, TF over GST control); with EHF it was 1.13 fold enrichment (6-mer frequency, TF over GST control). In addition, the binding signal with SPI1 was 1.16 fold enrichment (6-mer frequency, TF over GST control); with SPIB it was 1.19 fold enrichment (6-mer frequency, TF over GST control); with ELK3 it was 1.04 fold enrichment (6-mer frequency, TF over GST control).
For the sequence AGCTAC, the binding signal with FLI1 is 1.13 fold enrichment (6-mer frequency, TF over GST control); with ELK1 it was 1.11 fold enrichment (6-mer frequency, TF over GST control); with GABPA, 1.16 fold enrichment (6-mer frequency, TF over GST control); with ERG, 1.13 fold enrichment (6-mer frequency, TF over GST control); with ELF1 it was 1.15 fold enrichment (6-mer frequency, TF over GST control); with EHF, 1.22 fold enrichment (6-mer frequency, TF over GST control). The binding signal with SPI1 was 1.17 fold enrichment (6-mer frequency, TF over GST control); in the test with SPIB, 1.19 fold enrichment (6-mer frequency, TF over GST control); with ELK3, 1.18 fold enrichment (6-mer frequency, TF over GST control).
